Tests used:
Experiment in all cases: DAPPL (digital affinity profiling via proximity ligation, sequencing); 10 mM Tris-HCl pH 7.5, 50 mM NaCl, 1 mM DTT, 4% glycerol, room temperature, 30 min; GST-TFs on glutathione beads, 16-mer random dsDNA library, 0.1% formaldehyde crosslink after washing; high values mean tight binding
Conditions in all cases: protein: recombinant; tags: N-terminal GST; dsDNA, one strand shown
FLI1 = target: T1, FLI1 (Homo sapiens, UniProt Q01543 1-452)
T1 sequence: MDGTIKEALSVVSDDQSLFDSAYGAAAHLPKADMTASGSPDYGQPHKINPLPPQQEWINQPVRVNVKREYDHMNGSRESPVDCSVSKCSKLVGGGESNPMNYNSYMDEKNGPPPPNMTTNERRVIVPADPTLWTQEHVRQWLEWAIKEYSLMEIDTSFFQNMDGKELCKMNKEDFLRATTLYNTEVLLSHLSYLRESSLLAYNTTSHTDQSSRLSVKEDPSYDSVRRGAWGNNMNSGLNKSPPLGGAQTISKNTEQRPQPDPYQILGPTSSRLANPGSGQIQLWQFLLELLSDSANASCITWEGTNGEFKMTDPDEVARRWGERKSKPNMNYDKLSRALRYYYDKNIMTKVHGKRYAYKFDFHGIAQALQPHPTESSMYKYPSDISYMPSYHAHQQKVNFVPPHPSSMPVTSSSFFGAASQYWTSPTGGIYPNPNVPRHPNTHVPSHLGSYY
Procedure, shortened: (§1)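 Binding signal is defined as a hexamer's read frequency for one factor over its frequency for the tag-only sample. To obtain reads, GST-fused human transcription factors were expressed in yeast, captured on glutathione beads, barcoded with DNA and pooled with that sample. Pools met 200 nmole of a 16-mer random double-stranded DNA library in Tris/NaCl/DTT/glycerol buffer for 30 min at room temperature before washing, 0.1% formaldehyde crosslinking, proximity ligation (BsaI/T4 ligase, 1 h, 37 °C), PCR and Illumina NextSeq500 sequencing.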

ELK1 = target: T2, ELK1 (Homo sapiens, UniProt P19419 1-428)
T2 sequence: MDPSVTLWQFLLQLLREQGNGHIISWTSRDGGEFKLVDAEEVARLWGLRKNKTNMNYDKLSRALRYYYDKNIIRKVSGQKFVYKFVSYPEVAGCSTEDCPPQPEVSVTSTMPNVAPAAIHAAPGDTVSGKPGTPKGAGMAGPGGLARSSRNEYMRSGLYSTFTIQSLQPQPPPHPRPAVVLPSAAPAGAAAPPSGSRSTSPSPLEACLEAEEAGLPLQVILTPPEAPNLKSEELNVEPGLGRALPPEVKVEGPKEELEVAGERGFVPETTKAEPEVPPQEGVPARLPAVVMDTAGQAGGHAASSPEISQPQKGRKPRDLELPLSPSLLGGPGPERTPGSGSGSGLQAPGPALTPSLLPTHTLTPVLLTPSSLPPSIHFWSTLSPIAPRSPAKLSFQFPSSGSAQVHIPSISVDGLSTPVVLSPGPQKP
Procedure, shortened: as §1

ERG = target: T3, ERG (Homo sapiens, UniProt P11308 1-479)
T3 sequence: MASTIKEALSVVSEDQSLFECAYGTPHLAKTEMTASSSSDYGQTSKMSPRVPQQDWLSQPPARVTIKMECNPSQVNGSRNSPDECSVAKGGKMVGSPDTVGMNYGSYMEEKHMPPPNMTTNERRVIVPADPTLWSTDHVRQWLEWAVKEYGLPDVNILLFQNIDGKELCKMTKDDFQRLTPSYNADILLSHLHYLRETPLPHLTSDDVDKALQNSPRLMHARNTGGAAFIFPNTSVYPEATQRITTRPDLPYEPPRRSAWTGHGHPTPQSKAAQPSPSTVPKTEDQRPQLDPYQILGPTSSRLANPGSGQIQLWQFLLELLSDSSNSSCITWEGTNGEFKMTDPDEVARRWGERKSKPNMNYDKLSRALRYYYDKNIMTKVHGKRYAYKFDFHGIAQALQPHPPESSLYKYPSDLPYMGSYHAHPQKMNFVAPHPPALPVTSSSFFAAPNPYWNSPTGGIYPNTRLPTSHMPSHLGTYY
Procedure, shortened: as §1

SPIB = SPIB (Homo sapiens, UniProt Q01892 1-262)
Procedure, shortened: as §1

SPIC = target: T4, SPIC (Homo sapiens, UniProt Q8N5J4 1-248)
T4 sequence: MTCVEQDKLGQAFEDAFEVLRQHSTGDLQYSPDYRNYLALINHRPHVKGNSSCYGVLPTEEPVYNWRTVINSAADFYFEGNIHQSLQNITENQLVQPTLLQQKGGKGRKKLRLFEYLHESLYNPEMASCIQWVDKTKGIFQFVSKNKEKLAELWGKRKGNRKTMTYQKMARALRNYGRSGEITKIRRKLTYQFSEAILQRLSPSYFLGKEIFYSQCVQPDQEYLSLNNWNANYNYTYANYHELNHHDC
Procedure, shortened: as §1

ETV7 = target: T5, ETV7 (Homo sapiens, UniProt Q9Y603 1-341)
T5 sequence: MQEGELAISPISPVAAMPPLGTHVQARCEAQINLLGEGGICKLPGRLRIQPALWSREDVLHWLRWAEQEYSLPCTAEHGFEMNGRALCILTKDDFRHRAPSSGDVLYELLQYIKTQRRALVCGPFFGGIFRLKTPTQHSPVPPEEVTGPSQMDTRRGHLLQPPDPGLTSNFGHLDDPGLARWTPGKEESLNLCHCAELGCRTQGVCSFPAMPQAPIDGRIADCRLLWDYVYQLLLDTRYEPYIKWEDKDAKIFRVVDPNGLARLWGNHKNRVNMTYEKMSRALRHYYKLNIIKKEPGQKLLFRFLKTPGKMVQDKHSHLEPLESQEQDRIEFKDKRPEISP
Procedure, shortened: as §1

ETV3 = target: T6, ETV3 (Homo sapiens, UniProt P41162-2 1-143)
T6 sequence: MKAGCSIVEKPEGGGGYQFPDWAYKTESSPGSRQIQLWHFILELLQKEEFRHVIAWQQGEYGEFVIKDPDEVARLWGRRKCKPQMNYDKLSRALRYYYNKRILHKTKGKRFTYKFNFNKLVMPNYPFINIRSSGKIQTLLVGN
Procedure, shortened: as §1

EHF = target: T7, EHF (Homo sapiens, UniProt Q9NZC4 1-300)
T7 sequence: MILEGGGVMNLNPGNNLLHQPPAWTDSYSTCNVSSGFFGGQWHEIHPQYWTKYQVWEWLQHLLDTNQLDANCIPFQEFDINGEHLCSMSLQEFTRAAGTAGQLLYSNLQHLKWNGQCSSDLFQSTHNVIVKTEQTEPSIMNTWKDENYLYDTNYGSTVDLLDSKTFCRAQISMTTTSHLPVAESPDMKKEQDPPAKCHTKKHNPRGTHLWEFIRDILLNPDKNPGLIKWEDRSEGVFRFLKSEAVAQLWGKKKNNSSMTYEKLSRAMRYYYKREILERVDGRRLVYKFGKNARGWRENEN
Procedure, shortened: as §1

ELK3 = target: T8, ELK3 (Homo sapiens, UniProt P41970 1-407)
T8 sequence: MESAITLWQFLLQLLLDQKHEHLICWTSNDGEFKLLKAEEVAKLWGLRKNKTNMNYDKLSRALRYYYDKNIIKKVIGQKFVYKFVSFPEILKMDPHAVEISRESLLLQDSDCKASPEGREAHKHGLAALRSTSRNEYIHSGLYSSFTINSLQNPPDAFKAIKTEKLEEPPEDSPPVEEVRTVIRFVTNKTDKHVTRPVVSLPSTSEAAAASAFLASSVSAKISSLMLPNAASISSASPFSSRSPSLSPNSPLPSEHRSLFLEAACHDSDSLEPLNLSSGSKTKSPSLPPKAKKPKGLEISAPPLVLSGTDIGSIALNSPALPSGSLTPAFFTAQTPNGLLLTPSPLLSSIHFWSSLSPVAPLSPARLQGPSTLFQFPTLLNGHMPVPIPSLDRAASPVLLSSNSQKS
Procedure, shortened: as §1

ELF4 = ELF4 (Homo sapiens, UniProt Q99607 1-663)
Procedure, shortened: as §1

ELF3 = target: T9, ELF3 (Homo sapiens, UniProt P78545 1-371)
T9 sequence: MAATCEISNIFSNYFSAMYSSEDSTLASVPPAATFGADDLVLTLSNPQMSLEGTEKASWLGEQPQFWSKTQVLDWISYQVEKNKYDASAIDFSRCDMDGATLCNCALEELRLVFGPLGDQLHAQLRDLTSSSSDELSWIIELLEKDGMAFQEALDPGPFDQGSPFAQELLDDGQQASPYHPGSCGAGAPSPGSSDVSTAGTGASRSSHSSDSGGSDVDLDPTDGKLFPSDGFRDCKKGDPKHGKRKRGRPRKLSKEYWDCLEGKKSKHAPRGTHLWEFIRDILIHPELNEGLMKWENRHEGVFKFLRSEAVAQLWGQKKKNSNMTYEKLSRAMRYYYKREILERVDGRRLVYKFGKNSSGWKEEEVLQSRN
Procedure, shortened: as §1

ERF = target: T10, ERF (Homo sapiens, UniProt P50548 1-548)
T10 sequence: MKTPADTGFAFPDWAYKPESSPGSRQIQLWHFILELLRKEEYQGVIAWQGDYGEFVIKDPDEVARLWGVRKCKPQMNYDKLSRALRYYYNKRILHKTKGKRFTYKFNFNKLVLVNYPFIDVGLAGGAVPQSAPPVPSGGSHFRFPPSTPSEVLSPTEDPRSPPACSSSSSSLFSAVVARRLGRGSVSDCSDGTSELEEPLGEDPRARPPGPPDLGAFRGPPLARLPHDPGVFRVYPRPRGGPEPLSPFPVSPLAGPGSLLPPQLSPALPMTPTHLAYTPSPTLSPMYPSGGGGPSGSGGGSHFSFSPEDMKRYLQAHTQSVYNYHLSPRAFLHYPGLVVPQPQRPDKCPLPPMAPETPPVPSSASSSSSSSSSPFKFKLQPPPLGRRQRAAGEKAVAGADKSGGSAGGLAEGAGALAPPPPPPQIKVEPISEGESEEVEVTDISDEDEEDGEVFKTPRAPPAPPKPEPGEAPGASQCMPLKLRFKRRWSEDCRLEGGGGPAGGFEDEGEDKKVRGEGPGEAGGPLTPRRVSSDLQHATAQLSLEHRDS
Procedure, shortened: as §1

ELF5 = target: T11, ELF5 (Homo sapiens, UniProt Q9UKW6-2 1-255)
T11 sequence: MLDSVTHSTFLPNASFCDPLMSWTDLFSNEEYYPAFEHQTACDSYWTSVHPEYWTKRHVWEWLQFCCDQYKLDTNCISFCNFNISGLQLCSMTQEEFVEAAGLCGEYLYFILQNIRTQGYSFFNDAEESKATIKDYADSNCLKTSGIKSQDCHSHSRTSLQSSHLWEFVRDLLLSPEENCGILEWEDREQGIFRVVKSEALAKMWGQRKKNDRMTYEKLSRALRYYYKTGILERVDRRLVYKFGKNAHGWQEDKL
Procedure, shortened: as §1

Chain of SPIB (Q01892 whole entry): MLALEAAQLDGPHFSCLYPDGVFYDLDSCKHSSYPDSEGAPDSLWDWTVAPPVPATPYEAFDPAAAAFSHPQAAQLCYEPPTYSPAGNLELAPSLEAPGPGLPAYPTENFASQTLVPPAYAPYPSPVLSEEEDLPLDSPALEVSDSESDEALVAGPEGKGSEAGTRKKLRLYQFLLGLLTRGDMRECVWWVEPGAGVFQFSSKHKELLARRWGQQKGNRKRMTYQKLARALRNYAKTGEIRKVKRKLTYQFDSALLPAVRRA
Chain of ELF4 (Q99607 whole entry): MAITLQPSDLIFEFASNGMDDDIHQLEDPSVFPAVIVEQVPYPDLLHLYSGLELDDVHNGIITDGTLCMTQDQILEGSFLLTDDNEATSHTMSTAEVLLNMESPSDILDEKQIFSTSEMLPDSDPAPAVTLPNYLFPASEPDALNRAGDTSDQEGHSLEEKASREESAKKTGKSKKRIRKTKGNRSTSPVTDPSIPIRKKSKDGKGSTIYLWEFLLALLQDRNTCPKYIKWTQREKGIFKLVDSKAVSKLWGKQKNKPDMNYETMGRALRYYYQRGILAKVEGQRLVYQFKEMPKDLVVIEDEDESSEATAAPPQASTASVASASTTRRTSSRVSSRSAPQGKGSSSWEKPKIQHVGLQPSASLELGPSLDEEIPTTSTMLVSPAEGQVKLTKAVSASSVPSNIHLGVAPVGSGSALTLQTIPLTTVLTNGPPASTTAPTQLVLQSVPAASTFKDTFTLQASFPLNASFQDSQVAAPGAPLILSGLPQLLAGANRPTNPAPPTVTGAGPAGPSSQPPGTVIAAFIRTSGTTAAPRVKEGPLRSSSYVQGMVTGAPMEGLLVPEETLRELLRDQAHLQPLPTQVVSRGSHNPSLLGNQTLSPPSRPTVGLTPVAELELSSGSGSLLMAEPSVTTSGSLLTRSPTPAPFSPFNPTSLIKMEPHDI

| Sequence | binding signal (FLI1) | binding signal (ELK1) | binding signal (ERG) | binding signal (SPIB) | binding signal (SPIC) | binding signal (ETV7) | binding signal (ETV3) | binding signal (EHF) | binding signal (ELK3) | binding signal (ELF4) | binding signal (ELF3) | binding signal (ERF) | binding signal (ELF5) |
| --- | --- | --- | --- | --- | --- | --- | --- | --- | --- | --- | --- | --- | --- |
| CCCGCG | 1.02 fold enrichment (6-mer frequency, TF over GST control) | 1.05 fold enrichment (6-mer frequency, TF over GST control) | 1.02 fold enrichment (6-mer frequency, TF over GST control) | 1.11 fold enrichment (6-mer frequency, TF over GST control) | 1.05 fold enrichment (6-mer frequency, TF over GST control) | 1.03 fold enrichment (6-mer frequency, TF over GST control) | 1.01 fold enrichment (6-mer frequency, TF over GST control) |  |  |  |  |  |  |
| AGGCCC | 1.01 fold enrichment (6-mer frequency, TF over GST control) |  |  |  | 1.08 fold enrichment (6-mer frequency, TF over GST control) | 1.03 fold enrichment (6-mer frequency, TF over GST control) | 1.01 fold enrichment (6-mer frequency, TF over GST control) |  |  |  |  |  |  |
| AGTTTT | 1.05 fold enrichment (6-mer frequency, TF over GST control) |  |  | 1.08 fold enrichment (6-mer frequency, TF over GST control) |  | 1.02 fold enrichment (6-mer frequency, TF over GST control) | 1.07 fold enrichment (6-mer frequency, TF over GST control) | 1.02 fold enrichment (6-mer frequency, TF over GST control) | 1.14 fold enrichment (6-mer frequency, TF over GST control) | 1.04 fold enrichment (6-mer frequency, TF over GST control) | 1.01 fold enrichment (6-mer frequency, TF over GST control) | 1.09 fold enrichment (6-mer frequency, TF over GST control) | 1.01 fold enrichment (6-mer frequency, TF over GST control) |

Source: paper PMC7862700, “An all-to-all approach to the identification of sequence-specific readers for epigenetic DNA modifications on cytosine”
